Shown are actives, neighbours in structure and some others; about 3.6% of the full set was active somewhere.
Autofluor counter – flagged as autofluorescent in microsphere protease counterscreen; compound autofluorescence counterscreen, microsphere flow cytometry; hits give high values; fluorescence intensity (no concentration beside the values); 360,000 tested, 3.1% active; AID 624483; in the data active = fluorescence intensity above about 16000; inconclusive = no clear call, values can overlap the other calls
BJeLR lethal – BJeLR cell viability loss. BJeLR (HRASV12) viability, CellTiter-Glo ATP luminescence, 48 h. inhibition, % (no concentration beside the values). 300,000 tested, 0.17% active; in the data active = inhibition above about 50%; inconclusive = no clear call, values can overlap the other calls
Anthrax LF prot – blocks Bacillus anthracis lethal factor protease; inhibition, % at 10 µM; P15917; AID 588501; multiplex microsphere protease cleavage assay, LF; 360,000 tested, 0.12% active; also: plate controls were buffer without enzyme for full effect and enzyme alone for no effect
BoNT-A LC inh2 – inhibitors of Botulinum neurotoxin A light chain protease; multiplex microsphere protease substrate cleavage, flow cytometry; inhibition, % at 10 µM; 360,000 tested, 0.17% active; also: plate controls were buffer without enzyme for full effect and enzyme alone for no effect
3CLpro inhibitor – SARS-CoV 3CLpro protease inhibition | inhibition, % at 6 µM | AID 1706 | recombinant SARS-CoV 3CLpro, quenched FRET peptide cleavage | 290,000 tested, 0.14% active; in the data active = inhibition above about 12%
BoNT-F LC inh – inhibitors of Botulinum neurotoxin F light chain protease. Multiplex microsphere protease cleavage assay, flow cytometry. inhibition, % at 10 µM. 360,000 tested, 0.22% active. AID 588497; in the data active = inhibition above about 35%, passing the limit was not always enough; inconclusive = no clear call, values can overlap the other calls; also: plate controls were buffer without enzyme for full effect and enzyme alone for no effect
* marks the source's active call; other numbers are inactive results. Rule as the data show it, unless noted: active = inhibition above about 30%; inconclusive = no clear call, values can overlap the other calls; inactive = below that.

Screening Clc1ccccc1COc1ccc(/C=N/n2cnnc2)cc1 returned Autofluor counter 10422, BJeLR lethal -6.0, Anthrax LF prot 1.3, BoNT-A LC inh2 0.3, 3CLpro inhibitor 7.2 and BoNT-F LC inh -1.9.
For COc1cccc(-c2csc(N3CCN(C(=O)Nc4ccc(F)cc4)CC3)n2)c1 the results were Autofluor counter 3275, BJeLR lethal 6.3, Anthrax LF prot -2.5, BoNT-A LC inh2 -0.1, 3CLpro inhibitor -2.0 and BoNT-F LC inh 14.5.
Screening COc1ccc(C)cc1NC(=O)CN1C(=O)COc2ccc(C)cc21 returned Autofluor counter 3642, BJeLR lethal -6.2, Anthrax LF prot -27.8, BoNT-A LC inh2 -0.4, 3CLpro inhibitor 0.6 and BoNT-F LC inh inconclusive.
`O=C(CS(=O)c1cccc(Cl)c1)Nc1ccccc1Cl` (stereo not given) gave Autofluor counter 22003*, BJeLR lethal -0.2, Anthrax LF prot -2.0, BoNT-A LC inh2 inconclusive, 3CLpro inhibitor -0.7 and BoNT-F LC inh -1.5.
For Cc1cc(C)cc(NC(=O)c2ccc(NC(=O)c3ccco3)cc2)c1 the results were Autofluor counter 5552, BJeLR lethal 3.9, Anthrax LF prot -3.3, BoNT-A LC inh2 1.1, 3CLpro inhibitor -3.5 and BoNT-F LC inh 1.9.
Screening CCOc1ccccc1C(=O)Nn1c(C2CCC2)nc2ccccc2c1=O returned Autofluor counter 11628, BJeLR lethal 3.7, Anthrax LF prot -2.3, BoNT-A LC inh2 1.1, 3CLpro inhibitor -0.8 and BoNT-F LC inh 2.9.
`COc1ccc(-c2nnc3sc(-c4ccco4)nn23)cc1OC` gave Autofluor counter 8184, BJeLR lethal -5.2, Anthrax LF prot -6.1, BoNT-A LC inh2 -0.5, 3CLpro inhibitor -5.9 and BoNT-F LC inh -16.0.
Screening CC(=O)c1ccc(S(=O)(=O)N(C)CC(=O)N2CCCCCC2)cc1 returned Autofluor counter 3644, BJeLR lethal 2.2, Anthrax LF prot -10.0, BoNT-A LC inh2 -0.1, 3CLpro inhibitor -2.2 and BoNT-F LC inh 0.9.
Screening CCOC(=O)C1=NN(c2ccccc2C)C2=NC(C)=C(C(=O)OC)C(c3cccs3)N12 (stereo not given) returned Autofluor counter 17523*, BJeLR lethal 4.1, Anthrax LF prot -10.3, BoNT-A LC inh2 6.6, 3CLpro inhibitor 1.7 and BoNT-F LC inh 5.5.
Screening Cc1ccc2nc3c(cc(C(N)=S)c(=N)n3CCCOC(C)C)c(=O)n2c1 returned Autofluor counter 13411, BJeLR lethal -13.9, Anthrax LF prot 13.0, BoNT-A LC inh2 45.3*, 3CLpro inhibitor 2.8 and BoNT-F LC inh -8.9.
CCOC(=O)C(C)C1(O)c2ccccc2-c2ncccc21 (stereo not given) was read as Autofluor counter 23373*, BJeLR lethal 0.8, Anthrax LF prot -2.0, BoNT-A LC inh2 inconclusive, 3CLpro inhibitor -3.5 and BoNT-F LC inh -7.5.
Screening NCC12CC3CC(CC(O)(C3)C1)C2 returned Autofluor counter 12747, BJeLR lethal 0.9, Anthrax LF prot -2.8, BoNT-A LC inh2 -0.1, 3CLpro inhibitor -2.8 and BoNT-F LC inh 1.9.
COc1cccc(NC(C)C(=O)N2CC(C)OC(C)C2)c1 (stereo not given) was read as Autofluor counter 23137*, BJeLR lethal 0.1, Anthrax LF prot -2.3, BoNT-A LC inh2 inconclusive, 3CLpro inhibitor -2.6 and BoNT-F LC inh 3.3.
CC(Sc1ccccc1)C(=O)NNC(=O)c1csc(N2CCOCC2)n1 (stereo not given) was read as Autofluor counter inconclusive, BJeLR lethal 7.2, Anthrax LF prot -7.0, BoNT-A LC inh2 -9.2 and BoNT-F LC inh inconclusive.
For C=C(C)Cn1c(=O)c2c(nc3n2CCN3c2cccc(Cl)c2C)n(C)c1=O the results were Autofluor counter 3802, BJeLR lethal 6.1, Anthrax LF prot -1.3, BoNT-A LC inh2 -0.6 and BoNT-F LC inh 4.1.
O=C(NCCCn1ccnc1)c1cc(-c2cccnc2)nc2ccc(Br)cc12 was read as Autofluor counter 4431, BJeLR lethal -4.2, Anthrax LF prot -9.1, BoNT-A LC inh2 0.0, 3CLpro inhibitor -1.5 and BoNT-F LC inh 1.1.
Screening C=CCn1c(SCC(=O)N2CCCC2)nc2cc(C(=O)NCC3CCCO3)ccc2c1=O (stereo not given) returned Autofluor counter 16153*, BJeLR lethal 5.4, Anthrax LF prot -1.8, BoNT-A LC inh2 1.0, 3CLpro inhibitor 5.8 and BoNT-F LC inh 3.2.
Screening CCc1ccc(CNn2cnnc2SCC(=O)NC(C)(C)C)cc1 returned Autofluor counter 16664*, BJeLR lethal 2.0, Anthrax LF prot -1.3, BoNT-A LC inh2 -0.9, 3CLpro inhibitor 4.6 and BoNT-F LC inh -1.2.
`O=C(O)CCN1C(=O)c2ccc(Oc3ccc4c(c3)C(=O)N(CCC(=O)O)C4=O)cc2C1=O` gave Autofluor counter 19401*, BJeLR lethal -4.4, Anthrax LF prot -1.5, BoNT-A LC inh2 0.4, 3CLpro inhibitor -2.7 and BoNT-F LC inh -0.5.
CC(=O)Nc1ccc(S(=O)(=O)Nc2nc3ccccc3nc2N2CCCCCC2)cc1 was read as Autofluor counter 23055*, BJeLR lethal 2.2, Anthrax LF prot -1.6, BoNT-A LC inh2 inconclusive, 3CLpro inhibitor 7.0 and BoNT-F LC inh 0.6.
Screening CCOCCNC(=O)c1ccccc1C(=O)NCCOCC returned Autofluor counter 17947*, BJeLR lethal 2.2, Anthrax LF prot -1.1, BoNT-A LC inh2 -3.8, 3CLpro inhibitor 0.4 and BoNT-F LC inh -5.2.
Screening O=S(=O)(/N=C(/c1ccccc1)N1CCCCCC1)c1ccccc1 returned Autofluor counter 4126, BJeLR lethal -1.7, Anthrax LF prot -3.4, BoNT-A LC inh2 -1.6, 3CLpro inhibitor 4.9 and BoNT-F LC inh 1.9.
CC(C)CN1C(=O)NC(NC(=O)c2ccco2)(C(F)(F)F)C1=O (stereo not given) was read as Autofluor counter 2827, BJeLR lethal 2.4, Anthrax LF prot 1.4, BoNT-A LC inh2 -0.3, 3CLpro inhibitor 2.5 and BoNT-F LC inh 4.4.
`Nc1nc(Nc2cccc(F)c2)nc(NCc2ccco2)c1[N+](=O)[O-]` gave BJeLR lethal 0.3 and 3CLpro inhibitor 3.3.
For Cn1nnnc1SCCNCc1ccc(Cl)cc1 the results were Autofluor counter 17333*, BJeLR lethal 0.9, Anthrax LF prot -2.4, BoNT-A LC inh2 inconclusive, 3CLpro inhibitor -2.7 and BoNT-F LC inh -9.2.
Screening CN=C1S/C(=C\c2cccc(Cl)c2Cl)C(=O)N1C returned BJeLR lethal -8.1.
Clc1ccccc1-c1nnc2sc(-c3ccccn3)nn12 was read as Autofluor counter 21229*, BJeLR lethal -7.8, Anthrax LF prot -2.3, BoNT-A LC inh2 inconclusive, 3CLpro inhibitor -4.5 and BoNT-F LC inh 1.6.
`CCOC(=O)c1cc2c(C)n(-c3ccc(N(C)C)cc3)c(C)c2cc(C(=O)OCC)c1=O` gave Autofluor counter 18745*, BJeLR lethal 9.9, Anthrax LF prot 1.3, BoNT-A LC inh2 inconclusive, 3CLpro inhibitor 1.3 and BoNT-F LC inh 5.7.
`Cc1cc(O)c(C(=O)/C=C/c2cccc([N+](=O)[O-])c2)c(=O)o1` gave Autofluor counter 3658, BJeLR lethal 8.7, Anthrax LF prot 14.2, BoNT-A LC inh2 -1.2, 3CLpro inhibitor 1.6 and BoNT-F LC inh inconclusive.

Source: PubChem BioAssay
